Screening data (PubChem BioAssay)
FLuc modulator: firefly luciferase modulation, counter-screen for miR-21 project; P08659; purified FLuc, Km substrates, luminescence inhibition; Potency, µM (series often up to 57.5 µM), hits mostly inhibitors; 360,000 compounds, 6.9% hits; AID 588342; also: nearly all actives have a fitted effect of over 55% in size
Target sequence (P08659 whole entry, looked up): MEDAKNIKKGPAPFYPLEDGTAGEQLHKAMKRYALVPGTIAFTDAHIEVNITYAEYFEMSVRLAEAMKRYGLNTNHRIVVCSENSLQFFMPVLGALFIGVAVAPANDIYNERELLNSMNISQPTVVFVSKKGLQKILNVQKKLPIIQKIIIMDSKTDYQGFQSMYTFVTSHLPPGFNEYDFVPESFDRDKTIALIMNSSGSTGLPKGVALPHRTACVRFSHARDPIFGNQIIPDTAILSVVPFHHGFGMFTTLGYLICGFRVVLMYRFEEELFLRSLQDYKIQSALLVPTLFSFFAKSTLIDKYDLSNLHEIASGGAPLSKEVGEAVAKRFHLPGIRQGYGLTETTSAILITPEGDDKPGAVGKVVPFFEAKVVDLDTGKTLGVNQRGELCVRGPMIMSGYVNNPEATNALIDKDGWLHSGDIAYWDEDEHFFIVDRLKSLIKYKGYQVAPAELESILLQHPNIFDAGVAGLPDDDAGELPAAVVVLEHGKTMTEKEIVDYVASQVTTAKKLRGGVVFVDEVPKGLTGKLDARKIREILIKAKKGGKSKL
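Purified P. pyralis luciferase, 10 nM final, with Km-level 10 uM D-luciferin and 10 uM ATP in 50 mM Tris acetate pH 7.5, 10 mM Mg acetate, 0.01% Tween-20, 0.05% BSA; 6-point qHTS titration about 60 µM downward; luminescence read.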
SMN2 splice up: increases expression of the SMN2 splice variant; HEK293 SMN2-luciferase splicing reporter, luminescence, 30-36 h; AID 1458; 210,000 compounds, 2.8% hits; Potency, µM (top dose mostly 46.1 µM), usual class: activators; also: nearly all actives have a fitted effect of over 55% in size
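HEK293 cells carry an SMN2 minigene-luciferase reporter in which exon 7 inclusion puts luciferase in frame. Cells were seeded at 2000 cells/well, attached for 10-12 hours, then exposed to compounds for 30-36 hours at 37C before ONE-Glo luminescence.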
Rab9 prom act: activates the Rab9 promoter | Huh7 Rab9 promoter-luciferase reporter, luminescence, 24 h | Potency, µM (titrated, usually from 9.22 µM), actives largely listed as activators | 320,000 compounds, 2.8% hits | AID 485297; also: nearly all actives have a fitted effect of over 60% in size
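Luminescence from Amplite-detected luciferase (10 minutes, ambient) reports Rab9 promoter activation. Before that, stable Rab9-luciferase Huh7 cells (1500/well, reduced-serum OP-MEM I plus 10% FBS) were exposed to compound for 24 hours at 37C.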
KinaseGlo FLuc: Kinase-Glo luciferase inhibition (counter-screen) | Potency, µM (doses to about 38.3 µM), usual class: inhibitors | Kinase-Glo luciferase, ATP luminescence, 8 min | 200,000 compounds, 0.28% hits | AID 1379 | Q27757; also: nearly all actives have a fitted effect of over 60% in size
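Light output from Kinase-Glo luciferase with luciferin and 10 uM ATP in 50 mM imidazole pH 7.2, KCl, MgCl2, Tween 20, BSA; compound pin-delivered, 8-min ambient incubation, then luminescence read.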
ELG1 genotoxic: inducers of genotoxicity in HEK293T ELG1-luciferase cells. HEK293T ELG1-luciferase reporter, luminescence, 16 h. Potency, µM (doses to about 46 µM), actives largely listed as activators. 330,000 compounds, 1.3% hits. AID 504466; also: nearly all actives have a fitted effect of over 60% in size
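ELG1-luciferase HEK293T cells, 2,000/well; compound pinned in; 16 hr, 37 °C, 5% CO2; ONE-Glo, 30 min RT; luminescence on CCD imager.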
NPC1 promoter act: NPC1 promoter activation; Potency, µM (top dose mostly 9.22 µM), actives largely listed as activators; Huh7 NPC1 promoter luciferase reporter, 24 h; 320,000 compounds, 2.4% hits; AID 485313; also: nearly all actives have a fitted effect of over 60% in size
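Huh7 cells stably carrying NPC1 promoter–luciferase, plated in Opti-MEM with 10% FBS for 2 h, were exposed to compound in DMSO for 24 h at 37 °C; luciferase reagent was added for 10 min and luminescence read.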
Hits are given with their value; – = inactive; ? = inconclusive; · = no result given; ! = repeats disagree; [ ] = another dose, or the depositor's remark. A selection: hits, their analogues and other compounds. The true share with any hit is near 7.5%. Calls follow the shape of the dose curve; as a rule, active = well fitted curve in the direction sought with a large enough effect; inconclusive = small, poorly fitted or top-dose-only effect, or another doubt; inactive = no such curve, though single readings can be large; an effect the other way counts as inactive or inconclusive.

SMILES	FLuc modulator	SMN2 splice up	Rab9 prom act	KinaseGlo FLuc	ELG1 genotoxic	NPC1 promoter act
c1csc(-c2nc(N3CCCCC3)no2)c1	6.7µM	·	1.6µM	·	15µM	2.2µM
O=C(CSc1nc2ccc(NC(=O)C3CCCCC3)cc2s1)NCC1CCCO1 (stereo not given)	16.9µM	–	–	–	–	–
O=C(O)CC1S/C(=N/N=C/C=C/c2ccccc2[N+](=O)[O-])NC1=O (stereo not given)	–	–	–	–	–	–
CN(C)c1ccc(/C=N/NC(=O)C(O)(c2ccccc2)c2ccccc2)o1	–	–	–	–	–	–
CCCCC(=O)Nc1sc2c(c1C(N)=O)CCC2	21µM	?	?	–	?	–
COC(=O)c1ccccc1O	·	–	·	·	·	·
COc1ccc(OC)c(NC(=O)c2ccc3c(Cl)c4c(nc3c2)CCCC4)c1	–	–	·	·	·	·
COc1ccc(C(=O)Nc2nnc(-c3cccs3)s2)cc1	1.2µM	7.1µM	0.79µM	–	0.52µM	1µM
CCN(CC)C(=O)CSc1nnc2sc3ccccc3n12	–	–	–	–	–	–
Cc1nn(-c2nnc(NC3CCCCC3)nn2)c(C)c1Br	4.3µM	13µM	2.2µM	–	18µM	2.2µM
O=C(O)c1cccc(NC(=S)NCc2ccccc2)c1	15µM	·	?	–	–	–
CCN1CCN(c2cc(C)c3cc(NC(=O)CCC(=O)N4CCN(c5ccccc5OC)CC4)ccc3n2)CC1	15µM	·	–	·	–	–
CCN1CCN(C(=O)/C=C/c2ccc(C)cc2)CC1	–	·	–	·	–	–
COC(=O)c1ccc(NC(=O)CC2C(=O)N(c3cccc(C)c3)C(=O)N2Cc2ccco2)cc1 (stereo not given)	–	·	·	·	·	·
CC(=O)c1c(C)oc2c(Br)cc(NS(=O)(=O)c3ccc(Br)cc3)cc12	–	·	·	·	·	·
NC(=O)CN(N=Nc1cccc([N+](=O)[O-])c1)c1cccc([N+](=O)[O-])c1	–	–	–	–	–	–
Nc1nn(-c2ccccc2)c2ccc([N+](=O)[O-])cc12	17µM	·	–	·	–	–
CCOc1ccccc1CNS(=O)(=O)c1ccc2[nH]c(=O)ccc2c1	–	·	·	·	·	·
CCC(=O)Oc1ccc(C(=O)Nc2cccc(C(=O)NCC(C)C)c2)cc1	13µM	·	–	–	–	–
CCOC(=O)c1sc(NC(=O)C(C)(C)C)cc1C	12µM	10µM	3.2µM	–	18µM	2.8µM
O=C(N/N=C/c1ccco1)c1cccc(N2CCCC2=O)c1	19µM	?	–	–	–	–
COc1ccc(C(=O)Nc2nnc(SCC(=O)NC3CCCC3)s2)c(OC)c1	0.54µM	·	0.1µM	·	2.9µM	0.1µM
COc1cc(/C=C2\C(=N)N3N=C(S(C)(=O)=O)SC3=NC2=O)ccc1OC(=O)c1cccs1	21µM	·	–	·	–	–
Cc1cc(C(=O)Nc2ccc3ccccc3c2)c(C)o1	1.3µM	·	3.5µM	·	0.65µM	1.4µM
O=C(Nc1ccc(N2CCCCC2)cc1)c1ccc([N+](=O)[O-])o1	1.5µM	·	2.5µM	·	6.5µM	0.5µM
SMILES	FLuc modulator	SMN2 splice up	Rab9 prom act	KinaseGlo FLuc	ELG1 genotoxic	NPC1 promoter act
CSCCNC(=O)c1ccc(C(C)(C)C)cc1	3µM	?	4µM	–	?	4µM
O=C(COC(=O)c1ccccn1)NC12CC3CC(CC(C3)C1)C2	21µM	–	–	–	–	–
O=C1NC(=S)N/C1=C/c1ccc2ccccc2c1	–	·	–	·	–	–
O=C(Nc1nnc(S(=O)(=O)N2CCOCC2)s1)c1cccc(F)c1	15µM!	·	?	·	–	?
Cc1nn2c(-c3cccc(NC(=O)c4ccc(Cl)cc4)c3)nnc2c2ccccc12	–	–	·	·	·	·
Nc1ccccc1Nc1cc(-c2ccccc2)[nH]n1	11µM	?	–	–	–	–
COc1ccc(C2NC(=O)N(C)C3=C2C(=O)N(c2ccc(F)cc2)C3)cc1 (stereo not given)	–	·	·	·	·	·
CCOC(=O)c1c(NC2=NS(=O)(=O)c3ccccc32)sc2c1CCCCC2	–	·	?	·	–	1.41µM
COc1ccc(C(=O)Nc2nnc(SCc3cc(=O)n4cc(Cl)ccc4n3)s2)cc1	–	·	·	·	·	·
Cc1ccc(CNC(=O)c2ccc3c(c2)N(Cc2ccccc2Cl)C(=O)CS3)cc1	–	–	·	·	·	·
Cc1cccc(NC(=O)CC(C)(C)C)c1	–	·	–	–	–	–
CC(=O)Nc1cc(-c2nn(C)c(=O)c3ccccc23)ccc1N1CCCCC1	–	–	–	–	–	–
COc1ccc([N+](=O)[O-])cc1C(=O)Nc1ccc(OCC(=O)N2CCOCC2)cc1	–	–	–	–	–	–
CCCn1c(C)nc2c(N3CCC(N(C)C)C3)nc(C)nc21 (stereo not given)	·	–	·	–	·	·
Cc1cccc(-c2nnc(-c3ccc(N)cc3)o2)c1	3.4µM	4.5µM	2.8µM	–	?	?
COc1cccc(/C=N/NC(=O)c2cc(-c3cccn3C)n[nH]2)c1O	27µM	–	–	–	–	–
OC(CNc1ncnc2sccc12)c1ccccc1 (stereo not given)	17µM	·	–	·	–	?
CCc1ccc(Cn2nnc(C(=O)Nc3ccc(C)cc3)c2N)cc1	–	–	·	·	·	·
COc1cc2c(cc1OC)-c1cc(NC3CC3)nc(=O)n1CC2	–	14µM	–	–	?	–
